# Measured values published in the supplement of paper PMC8728848.
# The full list was thinned out, with the strongest signals kept by preference.
# Key:
# Assay in all cases: glycan array binding signal (z-score within array); higher = stronger binding
# Details in all cases: glycan notation: IUPAC condensed, linker removed; mutation: F63H
# [1] = target: Gal3S(b1-3)[Fuc(a1-4)]GlcNAc
# In short: (§1)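 Negative Z-scores can be read as non-binding. The Z-score is calculated within each array and then averaged across arrays of one protein sequence at different concentrations or buffers and across linkers. Arrays, 3228 in all, were curated from the Consortium for Functional Glycomics database and kept only where the protein sequence was available.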
# Gal4S(b1-4)GlcNAc = target: Gal4S(b1-4)GlcNAc
# In short: as §1
# GalNAc(b1-3)GlcNAc = target: GalNAc(b1-3)GlcNAc
# In short: as §1
# [2] = target: Glc(a1-6)Glc(a1-6)Glc(a1-6)Glc
# In short: as §1
# GlcA(b1-6)Gal = target: GlcA(b1-6)Gal
# In short: as §1
# [3] = target: GlcA3S(b1-3)Gal(b1-4)GlcNAc(b1-2)Man
# In short: as §1
# [4] = target: GlcA3S(b1-3)Gal(b1-4)GlcNAc(b1-3)Gal(b1-4)Glc
# In short: as §1
# [5] = target: GlcNAc(a1-4)Gal(b1-4)GlcNAc(b1-3)Gal(b1-4)GlcNAc
# In short: as §1
# [6] = target: GlcNAc(b1-2)Man(a1-3)[GlcNAc(b1-4)][GlcNAc(b1-2)Man(a1-6)]Man(b1-4)GlcNAc(b1-4)[Fuc(a1-6)]GlcNAc
# In short: as §1
# GlcNAc(b1-3)Gal(b1-4)Glc = target: GlcNAc(b1-3)Gal(b1-4)Glc
# In short: as §1
# [7] = target: GlcNAc(b1-3)Gal(b1-4)GlcNAc(b1-3)Gal(b1-4)GlcNAc(b1-2)[GlcNAc(b1-3)Gal(b1-4)GlcNAc(b1-3)Gal(b1-4)GlcNAc(b1-6)]Man(a1-6)[GlcNAc(b1-3)Gal(b1-4)GlcNAc(b1-3)Gal(b1-4)GlcNAc(b1-2)Man(a1-3)]Man(b1-4)GlcNAc(b1-4)[Fuc(a1-6)]GlcNAc
# In short: as §1
# [8] = target: GlcNAc(b1-3)Gal(b1-4)GlcNAc(b1-3)Gal(b1-4)GlcNAc(b1-3)Gal(b1-4)GlcNAc(b1-2)Man(a1-3)[GlcNAc(b1-3)Gal(b1-4)GlcNAc(b1-3)Gal(b1-4)GlcNAc(b1-3)Gal(b1-4)GlcNAc(b1-2)Man(a1-6)]Man(b1-4)GlcNAc(b1-4)[Fuc(a1-6)]GlcNAc
# In short: as §1
# [9] = target: GlcNAc(b1-3)Gal(b1-4)GlcNAc(b1-3)Gal(b1-4)GlcNAc(b1-3)Gal(b1-4)GlcNAc(b1-3)Gal(b1-4)GlcNAc(b1-2)[GlcNAc(b1-3)Gal(b1-4)GlcNAc(b1-3)Gal(b1-4)GlcNAc(b1-3)Gal(b1-4)GlcNAc(b1-3)Gal(b1-4)GlcNAc(b1-6)]Man(a1-6)[GlcNAc(b1-3)Gal(b1-4)GlcNAc(b1-3)Gal(b1-4)GlcNAc(b1-3)Gal(b1-4)GlcNAc(b1-3)Gal(b1-4)GlcNAc(b1-2)Man(a1-3)]Man(b1-4)GlcNAc(b1-4)[Fuc(a1-6)]GlcNAc
# In short: as §1
# [10] = target: GlcNAc(b1-3)Gal(b1-4)GlcNAc(b1-3)[GlcNAc(b1-3)Gal(b1-4)GlcNAc(b1-3)]GalNAc
# In short: as §1
# GlcNAc(b1-3)Man = target: GlcNAc(b1-3)Man
# In short: as §1
# [11] = target: GlcNAc(b1-3)[GlcNAc(b1-4)][GlcNAc(b1-6)]GlcNAc
# In short: as §1
# [12] = target: GlcNAc(b1-3)[GlcNAc(b1-6)]GalNAc
# In short: as §1
# Kdn(a2-3)Gal(b1-3)GlcNAc = target: Kdn(a2-3)Gal(b1-3)GlcNAc
# In short: as §1
# [13] = target: Man(a1-2)Man(a1-2)Man(a1-6)[Man(a1-3)]Man
# In short: as §1
# Man(a1-2)Man(a1-3)Man = target: Man(a1-2)Man(a1-3)Man
# In short: as §1
# [14] = target: Neu5Ac(a2-3)Gal(b1-3)GalNAc(b1-4)Gal(b1-4)Glc
# In short: as §1
# [15] = target: Neu5Ac(a2-3)Gal(b1-3)GlcNAc
# In short: as §1
# [16] = target: Neu5Ac(a2-3)Gal(b1-3)[Fuc(a1-4)]GlcNAc(b1-3)Gal(b1-4)[Fuc(a1-3)]GlcNAc
# In short: as §1
# [17] = target: Neu5Ac(a2-3)Gal(b1-3)[GlcNAc(b1-6)]GalNAc
# In short: as §1
# [18] = target: Neu5Ac(a2-3)Gal(b1-4)GlcNAc(b1-2)[Neu5Ac(a2-3)Gal(b1-4)GlcNAc(b1-4)]Man(a1-3)[GlcNAc(b1-4)][Neu5Ac(a2-3)Gal(b1-4)GlcNAc(b1-4)Man(a1-6)]Man(b1-4)GlcNAc(b1-4)GlcNAc
# In short: as §1
# [19] = target: Neu5Ac(a2-3)Gal(b1-4)GlcNAc(b1-2)[Neu5Ac(a2-3)Gal(b1-4)GlcNAc(b1-6)]Man(a1-6)[Neu5Ac(a2-3)Gal(b1-4)GlcNAc(b1-2)Man(a1-3)][GlcNAc(b1-4)]Man(b1-4)GlcNAc(b1-4)GlcNAc
# In short: as §1
# [20] = target: Neu5Ac(a2-3)Gal(b1-4)GlcNAc(b1-6)[Gal(b1-3)]GalNAc
# In short: as §1
# [21] = target: Neu5Ac(a2-6)Gal(b1-4)GlcNAc(b1-2)Man(a1-3)[GlcNAc(b1-2)Man(a1-6)]Man(b1-4)GlcNAc(b1-4)GlcNAc
# In short: as §1
# [22] = target: Neu5Ac(a2-6)Gal(b1-4)GlcNAc(b1-3)Gal(b1-4)GlcNAc(b1-2)Man(a1-3)[Neu5Ac(a2-6)Gal(b1-4)GlcNAc(b1-3)Gal(b1-4)GlcNAc(b1-2)Man(a1-6)]GalNAc
# In short: as §1
# [23] = target: Neu5Ac(a2-6)Gal(b1-4)GlcNAc(b1-6)[Gal(b1-3)]GalNAc
# In short: as §1
# Neu5Gc(a2-3)Gal(b1-4)Glc = target: Neu5Gc(a2-3)Gal(b1-4)Glc
# In short: as §1
# [24] = target: Neu5Gc(a2-3)Gal(b1-4)[Fuc(a1-3)]GlcNAc
# In short: as §1
binder,measurement,setting,value
"AAL (Agrocybe aegerita), Q6WY08 (protein) MQGVNIYNISAGTSVDLAAPVTTGDIVTFFSSALNLNAGAGNPNNTTLNLFAENGAYLLHIAHRLQENVIIFNSRQPDGPWLVEQRVSDVANQFAGIDGKAMVTVFDHGDKYQVVINEKTVIQYTKQISGLTLSLSYNATEETSIFSTVVEAVTYTGLALEHHHHHH",glycan array binding signal (z-score),[1],-0.366
same,glycan array binding signal (z-score),Gal4S(b1-4)GlcNAc,-0.569
same,glycan array binding signal (z-score),GalNAc(b1-3)GlcNAc,-0.08
same,glycan array binding signal (z-score),[2],-0.408
same,glycan array binding signal (z-score),GlcA(b1-6)Gal,0.43
same,glycan array binding signal (z-score),[3],14.9
same,glycan array binding signal (z-score),[4],12.7
same,glycan array binding signal (z-score),[5],-0.067
same,glycan array binding signal (z-score),[6],-0.109
same,glycan array binding signal (z-score),GlcNAc(b1-3)Gal(b1-4)Glc,1.42
same,glycan array binding signal (z-score),[7],0.909
same,glycan array binding signal (z-score),[8],0.906
same,glycan array binding signal (z-score),[9],0.818
same,glycan array binding signal (z-score),[10],0.58
same,glycan array binding signal (z-score),GlcNAc(b1-3)Man,-0.511
same,glycan array binding signal (z-score),[11],-0.568
same,glycan array binding signal (z-score),[12],-0.374
same,glycan array binding signal (z-score),Kdn(a2-3)Gal(b1-3)GlcNAc,-0.066
same,glycan array binding signal (z-score),[13],-0.576
same,glycan array binding signal (z-score),Man(a1-2)Man(a1-3)Man,-0.172
same,glycan array binding signal (z-score),[14],0.045
same,glycan array binding signal (z-score),[15],-0.26
same,glycan array binding signal (z-score),[16],-0.137
same,glycan array binding signal (z-score),[17],0.214
same,glycan array binding signal (z-score),[18],-0.283
same,glycan array binding signal (z-score),[19],1.54
same,glycan array binding signal (z-score),[20],0.404
same,glycan array binding signal (z-score),[21],-0.73
same,glycan array binding signal (z-score),[22],-0.58
same,glycan array binding signal (z-score),[23],0.137
same,glycan array binding signal (z-score),Neu5Gc(a2-3)Gal(b1-4)Glc,1.34
same,glycan array binding signal (z-score),[24],0.023
